Source: PubChem (The Scripps Research Institute Molecular Screening Center)
TEAD-YAP block: TEAD-YAP interaction inhibition; HEK-TIYL cells, TEAD-Gal4/YAP UAS-luciferase luminescence; inhibition, % at 9.12 µM; 640,000 tested, 1.4% active; AID 1259422; in the data active means inhibition above about 32%;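 further: 0% = median of test compound wells and 100% = reference inhibitor wells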
MITF primary: blocks human microphthalmia-associated transcription factor; O75030; AlphaScreen MITF homodimerization, bead proximity signal; inhibition, % at 2.6 µM; 650,000 tested, 0.91% active; AID 1259374; in the data active means inhibition above about 50%;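 further: 0% = vehicle wells with protein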
FBW7 act: activators of human E3 ligase FBW7 | Q969H0 | AlphaScreen FBW7–phospho-cyclin E peptide binding, activator screen | normalized activity (activation), % at 26.1 µM | 650,000 tested, 0.13% active | AID 1259310; in the data active means normalized activity above about 1.9%;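 further: purified mutant Fbw7 with reduced substrate affinity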
Target sequence (Q969H0 whole entry, looked up): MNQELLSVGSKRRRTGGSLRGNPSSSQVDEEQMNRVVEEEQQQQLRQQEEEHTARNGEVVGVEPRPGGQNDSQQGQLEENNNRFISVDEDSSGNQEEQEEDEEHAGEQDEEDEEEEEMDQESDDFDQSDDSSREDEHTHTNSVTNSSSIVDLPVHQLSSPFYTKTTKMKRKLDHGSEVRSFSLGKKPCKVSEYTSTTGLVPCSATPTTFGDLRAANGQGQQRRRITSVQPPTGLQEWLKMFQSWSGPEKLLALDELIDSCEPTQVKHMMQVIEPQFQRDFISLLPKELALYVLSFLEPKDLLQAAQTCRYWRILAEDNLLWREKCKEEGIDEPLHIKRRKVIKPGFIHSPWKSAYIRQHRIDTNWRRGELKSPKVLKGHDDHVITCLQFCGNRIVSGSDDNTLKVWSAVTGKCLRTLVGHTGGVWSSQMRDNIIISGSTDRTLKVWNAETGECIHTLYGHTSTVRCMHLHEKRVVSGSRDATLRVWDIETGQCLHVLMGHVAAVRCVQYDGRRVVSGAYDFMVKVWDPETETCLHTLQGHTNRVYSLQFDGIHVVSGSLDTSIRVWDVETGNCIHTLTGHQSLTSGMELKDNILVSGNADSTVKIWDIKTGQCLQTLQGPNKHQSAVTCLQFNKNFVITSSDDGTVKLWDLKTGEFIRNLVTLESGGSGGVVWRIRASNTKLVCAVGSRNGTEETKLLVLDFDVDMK
GPR151 ag: human GPR151 activation | Q8TDV0 | PathHunter beta-arrestin GPR151 cells, luminescence | activation, % at 11.2 µM | 650,000 tested, 1% active; in the data active means activation above about 4.9%;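 further: 0% = median of compound wells and 100% = cells with positive control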
GPR151 conf act: human GPR151 activation, confirmation screen. 6,700 tested, under 10 active. GPR151 PathHunter beta-arrestin cells, luminescence, 90 min; % of EA-reagent control over plate median. activation, % at 11.2 µM. shares compounds with GPR151 ag;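 active means mean percent activation across replicates above the confirmation screen cutoff of 4.91%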
GPR119 counter: GPR119 activation, counter-screen for GPR151 activators; shares compounds with GPR151 ag; GPR119 PathHunter beta-arrestin cells, luminescence, 90 min; 0 = compound-well median, 100 = enzyme-acceptor control; activation, % at 11.2 µM; 6,700 tested, 0.3% active; AID 1508611;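 active means mean percent activation in the counterscreen above 29.09%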;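 further: counterscreen on off-target GPR119 to flag nonselective hits from the GPR151 activator screen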
* marks the source's active call; other numbers are inactive results; . = no result given; ! = repeats disagree. The list is not random: actives were taken first. Their share in the collection is about 3.5%.

SMILES	TEAD-YAP block	MITF primary	FBW7 act	GPR151 ag	GPR151 conf act	GPR119 counter
NC(C(=O)N1CCCC(Nc2ccc3[nH]ncc3c2)C1)c1cccc(F)c1 (stereo unspecified)	-19.0	11.6	-0.3	0.2	.	.
Cc1cc(NC(=O)Cc2ccc(F)cc2)ccc1N1CCCC1=O	0.5	16.5	0.2	5.0*	-0.3	0.3
N#Cc1cccc(NC(=O)NCCNc2nc3cc4c(cc3cc2C#N)OCO4)c1	-0.6	1.6	0.2	-0.2	.	.
O=C(N/N=C/c1ccc([N+](=O)[O-])cc1)c1ccc(Br)cc1	-5.4	3.5	-0.2	7.8*	0.9	-2.0
CCOC(=O)C1CCCN(Cc2ccc(O)cc2)C1 (stereo unspecified)	-6.1	18.9	0.0	-0.5	.	.
COc1cc(Nc2nc(NCCN(C(C)C)C(C)C)c3ncn(-c4ccsc4)c3n2)cc(OC)c1OC	8.8	-3.3	-0.1	-0.7	.	.
C=CCc1ccc(O)c(-c2cc(CC=C)ccc2O)c1	0.1	13.8	0.5	0.4	.	.
CCN(CCN(C)C)C(=O)c1cnn(-c2nccc(-c3ccccc3OC)n2)c1C	-21.5	-8.5	-0.1	-1.2	.	.
Cc1ccc(S(=O)(=O)Nc2ccccc2C(=O)NCc2ccco2)cc1[N+](=O)[O-]	5.5	-1.9	-0.1	11.4*	-0.5	-9.3
Cc1ccc(S(=O)(=O)Nc2ccc(Cl)c([N+](=O)[O-])c2)cc1	-8.7	12.4	0.0	6.3*	-1.1	1.9
CN1CCN(/N=C/C2=C(O)CC(C)(C)CC2=O)CC1	-1.4	22.7	0.8	8.4*	0.0	4.2
Cn1c(Nc2nc(NCCc3ccc(O)cc3)c3ncn(-c4ccccc4)c3n2)nc2ccccc21	18.6	1.4	0.8	-3.7	.	.
CCCn1c2ccccc2c2nnc(SCC(N)=O)nc21	-8.7	3.0	-0.1	1.4	.	.
COc1ccc(NC(=O)NCc2noc3ccccc23)c(OC)c1	2.9	-6.0	-0.2	0.9	.	.
COc1ccc(Cn2c(=O)[nH]c3c(C(N)=O)nc(-c4ccc(C)c(C)c4)nc32)cc1	-11.2	1.1	0.6	5.0*	0.8	7.5
CC1(C)C(=O)OC(c2ccc(Br)cc2)C2(CCCCC2)C1=O (stereo unspecified)	2.3	12.8	0.1	-0.7	.	.
NC(=O)C1(N2CCCCC2)CCN(S(=O)(=O)c2ccc(Cl)cc2)CC1	-8.7	-1.7	0.0	5.4*	-0.1	3.1
Cc1sc(NC(=O)CCS(=O)(=O)c2ccc(Cl)cc2)c(C#N)c1C	2.2	11.3	-0.1	5.2*	0.1	1.0
CN1CCC(N(C(=O)c2ccc(C(F)(F)F)cc2)C2CCN(C)CC2)CC1	-7.3	-4.2	0.0	6.2*	-0.6	-12.4
COc1cc(OC)c(OC)cc1CN1CCC(O)CC1	16.5	21.6	0.0	1.2	.	.
Cc1ccc(NC(=O)Nc2nnc(N3CCCCC3)s2)c(Cl)c1	4.6	-3.1	-0.1	5.3*	-0.1	-8.5
Cn1ccc2cc(-c3cc(C(=O)NC4CC4)ccn3)ccc21	10.3	12.1	0.0	22.0*	0.3	0.4
COc1cccc(C(=O)N2CCC3(CC2)CC3C(=O)Nc2ccccc2)c1OC (stereo unspecified)	9.1	2.0	0.0	0.4	.	.
COc1ccc(/C=C/C(=O)Nc2ccccc2C)cc1OC	5.5	11.0	-0.2	0.7	.	.
O=C(CCc1nc2ccccc2c(=O)[nH]1)NC1CCCCC1	-14.4	19.0	1.3	-0.5	.	.
SMILES	TEAD-YAP block	MITF primary	FBW7 act	GPR151 ag	GPR151 conf act	GPR119 counter
CC1CCN(c2nc3c(c(=O)[nH]2)CCN(Cc2cccc4nccnc24)C3)CC1	5.1	-6.3	-0.2	7.4*	1.0	5.7
CCC(=O)Nc1ccc(C(=O)COC(=O)C(CC(C)C)NC(N)=O)cc1 (stereo unspecified)	27.0	-1.8	0.0	-1.5	.	.
O=C(COc1ccc(I)cc1)NN1C(=O)c2ccccc2C1=O	-5.4	-0.9	-0.3	1.5	.	.
CCOc1ccc(CC(=O)Nc2ccc(I)cc2)cc1OCC	-5.0	6.3	0.0	6.0*	-0.3	-21.4
COc1ccc(C2Nn3c(C)nnc3SC2C(=O)N2CCOCC2)cc1 (stereo unspecified)	7.7	12.3	0.0	-0.2	.	.
NC1(C(Cl)(Cl)Cl)Oc2ccc(Cl)cc2O1 (stereo unspecified)	10.9	45.5	-0.1	9.9*	0.2	-3.4
Cc1nn(C)c(C)c1-c1ccc2nc(C(C)C)[nH]c(=O)c2c1	3.3	-9.9	-0.1	5.6*	-0.8	0.8
O=[N+]([O-])c1cccc(Cl)c1CSc1nnnn1-c1ccccc1	7.2	6.5	-0.2	6.2*	0.3	1.8
O=C(c1cnc(N2CCN(c3ncccn3)CC2)c2ccccc12)N1CCCC1	-8.1	4.1	0.1	-1.0	.	.
Cc1cc(C(=O)NNC(=S)NCC2CCCO2)no1 (stereo unspecified)	0.0	5.4	-0.2	-0.1	.	.
COc1ccccc1-n1c(O)c(C=Nc2cccc(C)c2)c(=O)[nH]c1=S	4.8	20.4	0.1	5.1*	-0.7	-0.1
CC(C)c1ccc(NC(=O)CSc2nc3cc4c(cc3c(=O)n2CCC2=CCCCC2)OCO4)cc1	3.5	-4.0	-0.2	5.9*	-0.6	7.2
O=C(Nc1nc(-c2ccccc2)c(C(=O)c2ccccc2)s1)c1ccccc1[N+](=O)[O-]	13.8	1.8	0.2	5.0*	0.9	9.3
COc1ccc(CCn2c(-c3ccc(Br)cc3)csc2=Nc2ccccc2)cc1	1.4	6.9	-0.3	0.8	.	.
C[C@@H](O)[C@@H]1NC(=O)[C@@H]2C[C@H](NC(=O)Nc3cc(Cl)ccc3Cl)CN2C1=O	6.8	10.7	0.9	-0.7	.	.
COc1ccccc1C(=O)Nc1ccnn1C1CCN(Cc2ccccc2Cl)CC1	8.4	4.3	-0.1	2.6	.	.
COc1ccc2oc(=O)c(N(C)S(=O)(=O)c3ccc(C)cc3)cc2c1	1.7	14.5	0.2	5.1*	-0.6	-2.1
COc1ccccc1OCC(=O)Nc1sc2c(c1C(=O)NCc1ccccc1)CCCC2	-4.5	-7.9	0.3	-1.9	.	.
COc1cc(OC)cc(-c2noc(C3CCN(S(=O)(=O)c4ccc(Cl)cc4)CC3)n2)c1	-21.6	2.5	0.3	5.2*	-0.1	0.2
CC(C)N(CCNC1CCS(=O)(=O)C1)C(C)C (stereo unspecified)	-2.5	5.7	0.1	8.4*	0.3	8.7
Cc1ccc(C(N)C(=O)N2CCC(Nc3ccc4[nH]ncc4c3)C2)cc1 (stereo unspecified)	5.6	20.2	-0.8	-0.3	.	.
O=S(=O)(Nc1cccc(F)c1)c1ccc(-n2cccn2)cc1	-2.3	7.5	1.4	-1.1	.	.
O=C(CSc1nc2ccc(Nc3nc(Nc4ccccc4)nc(N4CCCC4)n3)cc2s1)NCc1ccccc1	6.3	-0.8	-0.1	0.1	.	.
